Pf growth 96h = Primary qHTS for delayed death inhibitors of the malarial parasite plastid, 96 hour incubation; hit rate 6.9% among 320,000; AID 504834, 2011; Potency, µM (titrated, usually from 28.7 µM), for inactives: at the highest dose activity change, negative = inhibition, actives largely listed as inhibitors; P. falciparum luciferase reporter growth, 96 h; note: % is set by controls: 0 for no effect and ±100 for the full control effect
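Infected RBCs, 2% Hct / 0.05% parasitemia final; luciferase-reporter P. falciparum; cpd 96 h, 37 C, 5% CO2; luciferase detection reagent; luminescence.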
SARS PLpro yeast = qHTS of Yeast-based Assay for SARS-CoV PLP. hit rate 0.19% among 330,000. Potency, µM (titrated, usually from 32.9 µM), inactives show at the top dose activity, positive = growth rescue, hits mostly activators. S. cerevisiae expressing SARS-CoV PLpro, growth rescue; calls by dose curve; note: 0% is about no effect; nearly all actives have a fitted effect of over 55% in size
Pf growth 48h = Primary qHTS for delayed death inhibitors of the malarial parasite plastid, 48 hour incubation; P. falciparum luciferase growth in erythrocytes, 48 h; Potency, µM (doses to about 28.7 µM), inactives show at the top dose activity change, negative = inhibition, actives largely listed as inhibitors; hit rate 5.9% among 310,000; note: % is set by controls: 0 for no effect and ±100 for the full control effect
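Firefly luciferase activity from engineered P. falciparum reports growth; inhibitors lower the luminescent signal. Cultures contained 2% hematocrit erythrocytes at 0.1% final parasitemia.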
Sm TGR block = qHTS Assay for the Inhibitors of Schistosoma Mansoni Peroxiredoxins. Schistosoma mansoni thioredoxin glutathione reductase (TGR), Q962Y6. purified TGR, DTNB reduction, TNB absorbance 405 nm. Potency, µM (titrated, usually from 114 µM), for the others: at the top dose activity change, negative = inhibition, actives largely listed as inhibitors. hit rate 3% among 360,000. AID 485364, 2010; note: % is set by controls: 0 for no effect and ±100 for the full control effect; nearly all actives have a fitted effect of over 60% in size
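Kinetic colorimetric format: TGR-catalysed, NADPH-driven DTNB reduction monitored via TNB absorbance. Enzyme dispensed at 20 nM; compound exposure 15 min at room temperature before reaction start.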
AmpC detergent = qHTS Inhibitors of AmpC Beta-Lactamase (assay with detergent); P00811; AmpC hydrolysis of nitrocefin, absorbance 480 nm, 0.01% Triton; Potency, µM (doses to about 114 µM), inactives show top-dose activity change, negative = inhibition, hits mostly inhibitors; hit rate 0.041% among 370,000; AID 485294, 2010;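 note: 0% = no-compound wells and -100% = no-enzyme wells; nearly all actives have a fitted effect of over 25% in size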
Target sequence (P00811 whole entry, looked up): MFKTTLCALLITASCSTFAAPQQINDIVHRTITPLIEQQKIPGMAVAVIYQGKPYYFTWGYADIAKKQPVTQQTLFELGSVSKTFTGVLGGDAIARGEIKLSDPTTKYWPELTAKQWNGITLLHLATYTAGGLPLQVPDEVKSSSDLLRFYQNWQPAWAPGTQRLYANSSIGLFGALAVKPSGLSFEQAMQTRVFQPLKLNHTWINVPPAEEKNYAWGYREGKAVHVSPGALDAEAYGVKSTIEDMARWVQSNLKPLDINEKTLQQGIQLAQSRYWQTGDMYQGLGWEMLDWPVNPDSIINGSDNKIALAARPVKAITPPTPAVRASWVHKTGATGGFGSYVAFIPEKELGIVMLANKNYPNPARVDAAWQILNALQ
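20 mM phosphate pH 7.0 + 0.01% (detergent screen) or 0.0001% Triton X-100; 5.3 nM AmpC reagent; cpd preinc 15 min RT; nitrocefin (800 uM stock) to start; A480 q20 s × 4 min; Activity was normalised to no-enzyme and no-compound control wells.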
AmpC inh no detg = qHTS Inhibitors of AmpC Beta-Lactamase (assay without detergent). P00811. AmpC nitrocefin hydrolysis, absorbance 480 nm, 0.0001% Triton. Potency, µM (top dose mostly 57.1 µM), for inactives: at the highest dose activity change, negative = inhibition, actives largely listed as inhibitors. hit rate 0.52% among 330,000. AID 485341, 2010;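 note: plate controls were no compound for no effect and no enzyme for full effect; nearly all actives have a fitted effect of over 20% in size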
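20 mM phosphate pH 7.0 + 0.01% (detergent screen) or 0.0001% Triton X-100; 5.3 nM AmpC reagent; cpd preinc 15 min RT; nitrocefin (800 uM stock) to start; A480 q20 s × 4 min; Activity was normalised to no-enzyme and no-compound control wells.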
* = called active by the depositor; u = inconclusive; x = no result shown; [ ] = another dose, or the depositor's remark. Shown are actives, neighbours in structure and some others; about 12% of the full set was active somewhere. Unless noted, calls come from the whole dose curve; as a rule, active = well fitted curve in the direction sought with a large enough effect; inconclusive = small, poorly fitted or top-dose-only effect, or another doubt; inactive = no such curve, though single readings can be large; an effect the other way counts as inactive or inconclusive. Potency is the fitted concentration of half-maximal effect.

SMILES | Pf growth 96h | SARS PLpro yeast | Pf growth 48h | Sm TGR block | AmpC detergent | AmpC inh no detg
COc1ccc(NC(=O)c2cc3ccc4c5ccccc5[nH]c4c3cc2O)cc1 | 5.9µM* | 1% | u | 0% | -8% | u
Cc1csc(/C(=N/OC(=O)c2ccco2)C(N)=O)n1 | u | 0% | 15% | 4µM* | -6% | -16%
O=C(Nc1cnc(N2CCN(c3ccccc3)CC2)c(C(=O)O)c1)c1cccs1 | x | x | x | u | 10% | x
CCCc1nc(SCc2ccc(OCC)cc2)n[nH]1 | -16% | -2% | -18% | -2% | -6% | -9%
O=C(OCCN1C(=O)c2ccccc2C1=O)c1cccc(OC(F)F)c1 | 24%[5.75 µM] | 0% | 16% | 6% | u | 1%
CCCn1c(N)c(C(=O)CSc2nc3ncc(Cl)cc3[nH]2)c(=O)[nH]c1=O | u | 6% | 10% | -2% | -18% | -3%
O=C(/C=C/c1ccccc1)Nn1cnnc1 | 15µM* | 5% | 31% | 3% | u | -11%
COc1ccc(N2CCN(C(=O)[C@@H](NC(=O)c3ccccc3Cl)C(C)C)CC2)cc1 | u | 0% | u | -7% | u | 34%
NC(N)=NCCCC(NC(=O)c1ccccc1)C(=O)Nc1ccc2ccccc2c1 (configuration not stated) | 10µM* | x | u | -4% | u | -11%
CC(=O)c1ccc(OCC(O)Cn2nnc3ccccc32)cc1 (configuration not stated) | 32% | 4% | 7.4µM* | 0% | -3% | -7%
O=[N+]([O-])c1ccc(/C=N\NS(=O)(=O)c2ccc(F)cc2)o1 | -3% | -11% | 22% | u | u | -19%
COc1ccc(CC(NC(C)=O)C(=O)NC2CCN(c3c(Cc4ccccc4)c(C)nc4ncnn34)CC2)cc1OC (configuration not stated) | u | u | 12µM* | -8% | u | 172%
CCOC(=O)C(C(=O)Nc1ccccn1)C1CCCCC1 (configuration not stated) | 9.3µM* | 3% | 6% | -16% | -5% | -12%
CCC(=O)N1CCc2cc(S(=O)(=O)NC(C(=O)NCCc3ccc(OC)c(OC)c3)C(C)C)ccc21 (configuration not stated) | x | x | x | -8% | 0% | x
CC(=O)N1CCN(C(=O)c2ccc(S(=O)(=O)Nc3cccc(C(F)(F)F)c3)cc2)CC1 | -11% | -1% | 4% | -5% | -15% | 18%
CCC(Cc1ccccc1)NC(=O)c1csc2c1CCCCC2 (configuration not stated) | x | x | x | 24% | 16% | x
O=C(Cc1ccccc1)NC(NCCc1ccccc1)C(Cl)(Cl)Cl (configuration not stated) | u | 1% | 0% | 2% | u | -20%
CN(C(=O)CSc1nc2ccccc2n1CC(=O)NCc1ccc(F)cc1)c1ccc(F)cc1 | x | x | x | 13% | -11% | x
N#Cc1cc([N+](=O)[O-])ccc1Oc1cccc(/C=N/NC(=O)c2cccc(Cl)c2)c1 | x | -4% | -9% | 8% | -1% | -39%
COc1ccc(CNC(=O)C(Cc2ccccc2)NS(=O)(=O)c2ccc3c(c2)CCN3C(C)=O)cc1 (configuration not stated) | x | x | x | -8% | 0% | x
O=S(=O)(N1CCCCC1)n1c(Cc2ccccc2)nc2ccccc21 | x | -12% | 12µM* | 16% | 0% | -7%
O=C1CC(c2ccc3c(c2)OCCO3)Oc2ccccc21 (configuration not stated) | 191% | -14% | 202% | -14% | -13% | -8%
CC(=O)c1ccc(S(=O)(=O)Nc2cc3c(cc2C(C)=O)OCO3)cc1 | 108% | 0% | -17% | -9% | -21% | -20%

High-throughput results deposited in PubChem by National Center for Advancing Translational Sciences (NCATS).
